# According to article PMC5540273 (PLoS ONE, 2017):
# Assays:
# Conditions in all cases: concentration: 1 μM, replicates: in singlicate; n = 1
# MEK2 = test system: T1, MEK2
# T1 construct: gene MAP2K2
# MEK3 = test system: T2, MEK3
# T2 construct: gene MAP2K3
# MEK4 = test system: T3, MEK4
# T3 construct: gene MAP2K4
# MEK5 = test system: T4, MEK5
# T4 construct: gene MAP2K5
# MEK6 = test system: T5, MEK6
# T5 construct: gene MAP2K6
# MELK = test system: MELK
# MERTK = test system: MERTK
# MET = test system: MET
# MINK = test system: T6, MINK
# T6 construct: gene MINK1
# MKK7 = test system: MKK7
# MKNK1 = test system: MKNK1
# MKNK2 = test system: MKNK2
# MLCK = test system: T7, MLCK
# T7 construct: gene MYLK3
# MLK1 = test system: T8, MLK1
# T8 construct: gene MAP3K9
# MLK2 = test system: MLK2
# MLK3 = test system: MLK3
# MRCKA = test system: MRCKA
# MRCKB = test system: T9, MRCKB
# T9 construct: gene CDC42BPB
# MST1R = test system: MST1R
# MST1 = test system: T10, MST1
# T10 construct: gene STK4
# 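Further: KINOMEscan kinase panel screen.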
SMILES,%Inh (MEK2) [%],%Inh (MEK3) [%],%Inh (MEK4) [%],%Inh (MEK5) [%],%Inh (MEK6) [%],%Inh (MELK) [%],%Inh (MERTK) [%],%Inh (MET) [%],%Inh (MINK) [%],%Inh (MKK7) [%],%Inh (MKNK1) [%],%Inh (MKNK2) [%],%Inh (MLCK) [%],%Inh (MLK1) [%],%Inh (MLK2) [%],%Inh (MLK3) [%],%Inh (MRCKA) [%],%Inh (MRCKB) [%],%Inh (MST1R) [%],%Inh (MST1) [%]
COc1ccc(CNC(=O)NC2CCN(c3ccnc(Nc4cc(OC)c(OC)c(OC)c4)n3)C2)cc1 (stereo not shown) [GSK1379748],0,0,6,98.4,0,0,36,9,0,0,8,30,0,0,21,23,34,0,29,0
COC(=O)c1c(-c2ccccc2)c2cc(C(=O)O)ccc2c(=O)n1Cc1ccccc1,10,7,0,4,0,0,0,0,0,0,0,0,0,41,14,0,0,0,19,0
CS(=O)(=O)c1ccc(-c2c(-c3ncn[nH]3)sc(N3CCOCC3)c2C#N)cc1,0,0,0,16,0,5,0,0,21,10,0,0,13,0,51,15,0,16,29,24
Cc1c(O)cccc1Nc1ccnc2ccc(C(F)(F)F)cc12.Cl [GW466413],0,0,19,35,0,11,0,0,2,0,0,1,1,0,0,4,0,0,0,0
NC(=O)c1nnc2ccccc2c1N,47,46,17,34,0,9,0,16,38,0,12,0,0,84,0,0,0,0,10,4
O=C(O)COc1ncnc2cc(-c3ccc4[nH]ncc4c3)sc12,7,17,37,38,0,21,0,1,12,0,8,13,1,10,4,0,0,0,25,73
Fc1cc(Cl)ccc1Nc1ccnc2cc(I)ccc12 [GW551191],0,0,46,75,0,16,30,8,51,0,0,18,2,0,0,0,16,0,82,0
COc1ccc(Nc2nccc(-c3cccc(NC(=O)c4cc5cc(F)ccc5[nH]4)c3)n2)cc1 [GSK1229782],0,22,28,96.1,3,10,47,0,55,21,26,0,9,5,20,34,27,2,31,16
Cl.Oc1ccc(-c2nc(-c3ccccc3)[nH]c2-c2ccncc2)cc1 [SB-428218],0,0,0,17,1,2,0,0,11,0,0,0,14,0,0,0,43,2,0,10
COc1ccc2nc(-c3cccc(C)n3)nc(Nc3ccncc3)c2c1 [GSK204919],0,0,17,1,0,0,15,15,30,0,0,9,0,0,0,7,38,94.1,26,11
Cc1cccc(-c2nc(Nc3ccncc3)c3ccccc3n2)n1 [GW855857],25,0,0,14,0,11,9,25,33,0,0,0,0,11,7,6,47,63,0,0
Cc1ccc(C(=O)Nc2ccc(Nc3ccnc4cc(-c5ccccn5)ccc34)cc2O)cc1.Cl [GW440146],0,0,19,100,0,0,33,0,36,0,0,0,0,0,0,0,18,0,52,10
CS(=O)(=O)c1ccc(-c2nc3n(c2-c2ccncc2)CCC3)cc1 [SKF-105942],0,0,8,15,0,0,24,0,1,0,9,6,0,0,0,1,14,2,19,0
Cc1cc(NCC(c2ccccc2)c2ccccc2)nc(NCc2ccc(C(F)(F)F)cc2)n1 [GW497681],0,0,10,1,0,0,7,13,0,0,0,0,3,0,0,0,3,0,10,0
Cn1cncc1-c1ccc2ncnc(Nc3ccc(OCc4ccccc4)cc3)c2c1 [GW320571],0,0,35,93.7,0,15,2,11,0,15,24,27,7,8,26,20,8,17,29,14
Cl.c1ccc(-c2n[nH]cc2-c2ccnc(-c3ccc(CN4CCOCC4)cc3)c2)nc1 [GW776245],49,0,27,5,0,5,8,16,8,0,1,0,0,13,25,10,29,0,0,21
COc1cc2ncn(-c3cc(OCC4CCCO4)c(C(N)=O)s3)c2cc1OC (stereo not shown) [GSK204607],9,0,5,99.3,0,0,10,0,27,0,0,4,0,0,0,10,8,0,16,0
Cc1cccc(-c2nc(C)cc(Nc3ccncc3)n2)n1 [GSK257997],0,0,32,8,0,0,18,0,6,0,0,0,0,0,0,39,34,81,35,8
O=C(Nc1n[nH]c2nc(-c3nccs3)c(Br)cc12)C1CCCC1 [SB-742609],0,0,30,39,0,0,44,5,0,0,31,31,39,9,12,0,0,0,27,3
CN(C)CCN(C)C(=O)c1cc(-c2ccncc2)c(-c2ccc(Cl)c(O)c2)o1.Cl.Cl [SB-710397],0,0,0,48,0,9,24,0,46,14,2,1,12,0,0,0,17,2,42,0
Cc1ccc(NC(=O)Nc2cc(C(C)(C)C)nn2-c2ccccc2)cc1 [GSK1014915],0,0,12,2,0,26,15,0,0,0,28,91.9,2,0,0,12,23,8,41,52
Cc1cccc(-c2cc(Nc3ccncc3)c3ccccc3n2)n1 [GSK223675],0,0,0,0,0,0,4,0,10,5,11,4,0,0,0,0,0,0,33,0
COc1cccc(-c2cc(-c3c[nH]nc3-c3ccccn3)ccn2)c1 [GW680338],0,67,8,13,0,19,14,10,65,10,6,0,8,0,43,9,16,0,35,4
O=C1NC(=O)C(N2CCc3ccccc32)=C1c1ccccc1Cl [SB-373598],0,0,9,8,0,12,27,17,4,20,7,0,18,14,50,46,0,5,7,87
C[C@@H]1CCCCN1c1cc(-c2ccc3c(N)n[nH]c3c2)nc(N)n1 [GSK2258759],0,0,8,7,14,0,11,0,15,0,0,5,0,0,0,0,6,0,28,0
Cc1ccccc1-n1cnc2c(N)ncnc21 [SKF-97510],0,0,0,0,20,0,7,0,0,0,0,0,0,0,0,1,0,0,0,0
Cc1csc(-c2nc(Nc3ccncc3)c3ccccc3n2)n1 [GW869640],17,38,29,47,0,24,0,30,55,10,0,38,2,8,60,0,0,44,11,18
Cc1cccc(-c2nc(-c3ccc(S(C)(=O)=O)cc3)sc2-c2ccnc(NCCc3ccccc3)c2)c1,7,0,25,0,8,0,0,0,0,0,3,0,0,0,2,0,6,0,28,0
COc1ccccc1-c1ccc2c(NC(=O)C3CC3)n[nH]c2n1 [SB-711239],0,16,21,0,0,15,2,0,6,7,0,0,14,8,8,8,0,0,16,0
